Inconclusive results are not listed. Calls of active or inactive are those of the source. The calls were made as follows, unless noted: active = hit-call score of the fitted dose curve at least 0.9, where 1 is the maximum; inactive = score below 0.9.
Experiments:
[1] = target: Paired box protein Pax-6 (Homo sapiens) (UniProt P26367); assay: ATG_Pax6_CIS: Attagene CIS-FACTORIAL HepG2 Assay for human Paired Box 6 (PAX6) (AID 2282956); settings: HepG2 CIS-FACTORIAL PAX6 reporter transcription, RNA readout; actives raise or lower the signal
Paired box protein Pax-6 (Homo sapiens), sequence (P26367 whole entry, looked up): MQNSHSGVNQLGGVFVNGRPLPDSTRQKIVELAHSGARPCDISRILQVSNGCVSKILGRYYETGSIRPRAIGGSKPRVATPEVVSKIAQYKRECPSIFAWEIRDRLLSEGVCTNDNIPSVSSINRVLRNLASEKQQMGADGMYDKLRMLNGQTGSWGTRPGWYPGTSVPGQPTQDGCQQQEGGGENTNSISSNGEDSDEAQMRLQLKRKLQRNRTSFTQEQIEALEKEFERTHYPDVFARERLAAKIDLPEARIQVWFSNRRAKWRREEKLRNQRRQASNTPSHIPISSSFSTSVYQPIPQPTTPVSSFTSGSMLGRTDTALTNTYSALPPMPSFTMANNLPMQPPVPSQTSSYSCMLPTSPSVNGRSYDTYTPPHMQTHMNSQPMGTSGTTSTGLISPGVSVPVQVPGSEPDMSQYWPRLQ
How it was run: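 HepG2 cells transiently transfected with multiplexed cis-promoter reporter units (endogenous TF activity) were dosed for 24 h. Reporter mRNA was quantified by RT-PCR, 6-FAM labeling, HpaI digestion and capillary electrophoresis; bidirectional fitting versus DMSO baseline.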

[2] = ATG_PXRE_CIS: Attagene CIS-FACTORIAL HepG2 Assay for human Pregnane X Receptor Element (PXRE) (AID 2282957); settings: HepG2 Attagene CIS-FACTORIAL PXRE reporter, mRNA; actives raise or lower the signal
How it was run: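 HepG2 cells transiently transfected with cis-element-driven multiplexed reporter units; after 24 h chemical exposure, reporter mRNA measured by RT-PCR, 6-FAM labelling, HpaI digestion and capillary electrophoresis. Bidirectional fitting relative to DMSO.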

[3] = ATG_PPRE_CIS: Attagene CIS-FACTORIAL HepG2 Assay for human Peroxisome Proliferator-activated Response Element (PPRE) (AID 2282958); settings: HepG2 PPRE cis-element reporter, Attagene transcription factor profiling; actives raise or lower the signal
How it was run: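 HepG2 cells are transiently transfected with multiplexed cis-promoter reporter units to report endogenous PPAR activity. After 24 h dosing, reporter mRNA is read by RT-PCR and capillary electrophoresis. Fitting is bidirectional against DMSO.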

[4] = ATG_RORE_CIS: Attagene CIS-FACTORIAL HepG2 Assay for human RAR-related Orphan Receptor Element (RORE) (AID 2282959); settings: HepG2 Attagene cis-factorial RORE reporter, mRNA; actives raise or lower the signal
How it was run: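 HepG2 cells carrying transiently transfected cis-regulated reporter units; RORE-driven reporter mRNA quantified 24 h post-dosing by RT-PCR, 6-FAM primer extension, HpaI digestion and capillary electrophoresis. Bidirectional fit versus DMSO.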

[5] = ATG_Sox_CIS: Attagene CIS-FACTORIAL HepG2 Assay for human SRY-box transcription factor (SOX) (AID 2282960); settings: HepG2 Attagene cis-factorial SOX reporter, mRNA; actives raise or lower the signal
How it was run: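 HepG2 cells transiently transfected with multiple cis-regulated reporter units, then dosed for 24 h. Reporter mRNA quantified by RT-PCR, fluorescent labelling, HpaI digestion and capillary electrophoresis; bidirectional fit versus DMSO.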

[6] = target: Transcription factor Sp1 (Homo sapiens) (UniProt P08047); assay: ATG_Sp1_CIS: Attagene CIS-FACTORIAL HepG2 Assay for human Specificity Protein 1 (Sp1) (AID 2282961); settings: HepG2 Sp1 cis-reporter transcription, actives raise or lower the signal
Transcription factor Sp1 (Homo sapiens), sequence (P08047 whole entry, looked up): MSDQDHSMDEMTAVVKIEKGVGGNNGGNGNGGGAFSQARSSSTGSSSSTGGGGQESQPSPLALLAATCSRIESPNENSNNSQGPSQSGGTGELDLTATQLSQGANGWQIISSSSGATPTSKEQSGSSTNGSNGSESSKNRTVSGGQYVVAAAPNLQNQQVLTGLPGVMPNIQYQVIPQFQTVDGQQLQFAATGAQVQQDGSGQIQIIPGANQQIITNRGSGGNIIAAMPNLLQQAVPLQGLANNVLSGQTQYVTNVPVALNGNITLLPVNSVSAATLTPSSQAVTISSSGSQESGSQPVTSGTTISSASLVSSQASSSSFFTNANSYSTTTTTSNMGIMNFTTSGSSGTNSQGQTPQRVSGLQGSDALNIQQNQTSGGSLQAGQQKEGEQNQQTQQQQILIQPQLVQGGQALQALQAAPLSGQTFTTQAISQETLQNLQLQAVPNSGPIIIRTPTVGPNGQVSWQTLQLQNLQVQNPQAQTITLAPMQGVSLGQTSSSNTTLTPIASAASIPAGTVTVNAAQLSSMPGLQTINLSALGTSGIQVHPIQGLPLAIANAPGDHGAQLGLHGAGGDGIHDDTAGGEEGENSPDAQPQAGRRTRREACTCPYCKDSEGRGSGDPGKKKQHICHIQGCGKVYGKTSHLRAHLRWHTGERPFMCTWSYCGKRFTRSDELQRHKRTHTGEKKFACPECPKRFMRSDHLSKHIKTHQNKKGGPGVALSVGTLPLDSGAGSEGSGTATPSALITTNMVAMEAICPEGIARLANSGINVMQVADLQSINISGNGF
How it was run: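 HepG2 cells transiently transfected with multiplexed cis-regulated reporter constructs, chemical exposure 24 h. Reporter mRNA quantified by RT-PCR with capillary electrophoresis; bidirectional fit relative to DMSO.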

[7] = ATG_SREBP_CIS: Attagene CIS-FACTORIAL HepG2 Assay for human Sterol Regulatory Element Binding (SREBP) (AID 2282962); settings: HepG2 Attagene cis-factorial SREBP reporter, mRNA; actives raise or lower the signal
How it was run: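 HepG2 cells transiently transfected with multiplexed cis-element reporter units report endogenous transcription factor activity. After 24 h of chemical exposure, reporter mRNA was quantified by RT-PCR, 6-FAM labelling, HpaI digestion and capillary electrophoresis; bidirectional fits used DMSO as baseline.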

[8] = target: Signal transducer and activator of transcription 3 (Homo sapiens) (UniProt P40763); assay: ATG_STAT3_CIS: Attagene CIS-FACTORIAL HepG2 Assay for human Signal Transducer and Activator of Transcription 3 (STAT3) (AID 2282963); settings: HepG2, Attagene cis-factorial STAT3 reporter transcription; actives raise or lower the signal
Signal transducer and activator of transcription 3 (Homo sapiens), sequence (P40763 whole entry, looked up): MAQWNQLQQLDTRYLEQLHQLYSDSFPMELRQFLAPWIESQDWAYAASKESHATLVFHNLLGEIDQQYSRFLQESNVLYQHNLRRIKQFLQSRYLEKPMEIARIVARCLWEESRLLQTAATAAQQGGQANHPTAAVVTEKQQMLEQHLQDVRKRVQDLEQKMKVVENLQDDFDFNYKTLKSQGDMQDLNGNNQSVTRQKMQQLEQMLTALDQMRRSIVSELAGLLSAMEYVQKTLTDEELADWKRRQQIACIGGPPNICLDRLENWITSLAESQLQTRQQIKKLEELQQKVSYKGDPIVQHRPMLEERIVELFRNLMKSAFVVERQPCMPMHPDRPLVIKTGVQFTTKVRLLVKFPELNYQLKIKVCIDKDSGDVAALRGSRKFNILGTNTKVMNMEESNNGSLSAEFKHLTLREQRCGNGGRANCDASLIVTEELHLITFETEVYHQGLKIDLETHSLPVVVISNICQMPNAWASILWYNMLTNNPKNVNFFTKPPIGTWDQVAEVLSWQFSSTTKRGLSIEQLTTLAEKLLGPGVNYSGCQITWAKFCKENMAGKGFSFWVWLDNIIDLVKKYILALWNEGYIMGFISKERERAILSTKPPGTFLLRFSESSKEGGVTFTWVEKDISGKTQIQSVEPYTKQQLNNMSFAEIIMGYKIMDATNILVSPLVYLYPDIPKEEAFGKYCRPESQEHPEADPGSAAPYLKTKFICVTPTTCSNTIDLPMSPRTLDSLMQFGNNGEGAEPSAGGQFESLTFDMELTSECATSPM
How it was run: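 HepG2 cells transiently transfected with multiple cis-element-driven reporter units report endogenous transcription factor activity. After 24 h compound exposure, reporter mRNA is measured by RT-PCR, 6-FAM labelling, HpaI digestion and capillary electrophoresis. Fitted bidirectionally versus DMSO.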

[9] = ATG_TA_CIS: Attagene CIS-FACTORIAL HepG2 Assay for human TA Basal Promoter (AID 2282964); settings: HepG2 Attagene CIS-factorial TA basal promoter reporter; actives raise or lower the signal
How it was run: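 Fluorescence from labelled RT-PCR reporter fragments, separated by capillary electrophoresis, gives the signal. Cells: HepG2 transiently carrying multiple reporter units, 24 h chemical dosing. Gain or loss relative to DMSO.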

[10] = ATG_TAL_CIS: Attagene CIS-FACTORIAL HepG2 Assay for human TAL Basal Promoter (AID 2282966); settings: HepG2 Attagene cis-factorial TAL promoter reporter; actives raise or lower the signal;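 also: background control endpoint measuring basal TAL promoter reporter mRNA not a specific factor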
How it was run: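 HepG2 cells transiently transfected with multiplexed cis-promoter reporter units, dosed 24 h. Reporter mRNA quantified by RT-PCR, 6-FAM labelling, HpaI digestion and capillary electrophoresis; TAL basal promoter serves as background control, fitted bidirectionally versus DMSO.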

[11] = ATG_TGFb_CIS: Attagene CIS-FACTORIAL HepG2 Assay for human Transforming Growth Factor (TGF) (AID 2282967); settings: HepG2 Attagene CIS TGFb reporter, mRNA transcription; actives raise or lower the signal
How it was run: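 Bidirectional fitting relative to DMSO gave the endpoint. Underlying data: reporter mRNA from HepG2 cells carrying transiently transfected cis-regulated reporter constructs, harvested 24 h after dosing and analyzed by RT-PCR and capillary electrophoresis.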

[12] = ATG_VDRE_CIS: Attagene CIS-FACTORIAL HepG2 Assay for human Vitamin D Receptor Element (VDRE) (AID 2282968); settings: HepG2 VDRE cis-reporter transcription, actives raise or lower the signal
How it was run: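 Transiently transfected HepG2 cells carrying cis-regulated reporter transcription units were exposed for 24 h. Reporter mRNA was measured by RT-PCR with fluorescent labelling and capillary electrophoresis, and fitted in both directions against DMSO.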

[13] = target: Nuclear receptor subfamily 1 group I member 3 (Homo sapiens) (UniProt Q14994); assay: ATG_CAR_TRANS: Attagene TRANS-FACTORIAL HepG2 Assay for human Constitutive Androstane Receptor (CAR) (AID 2282969; active = hit-call score of the fitted dose curve at least 0.9, where 1 is the maximum;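 also: activators raise reporter mRNA above DMSO so AC50 marks induction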); settings: HepG2 Attagene TRANS-FACTORIAL CAR reporter
Nuclear receptor subfamily 1 group I member 3 (Homo sapiens), sequence (Q14994 whole entry, looked up, the tested form may be a part): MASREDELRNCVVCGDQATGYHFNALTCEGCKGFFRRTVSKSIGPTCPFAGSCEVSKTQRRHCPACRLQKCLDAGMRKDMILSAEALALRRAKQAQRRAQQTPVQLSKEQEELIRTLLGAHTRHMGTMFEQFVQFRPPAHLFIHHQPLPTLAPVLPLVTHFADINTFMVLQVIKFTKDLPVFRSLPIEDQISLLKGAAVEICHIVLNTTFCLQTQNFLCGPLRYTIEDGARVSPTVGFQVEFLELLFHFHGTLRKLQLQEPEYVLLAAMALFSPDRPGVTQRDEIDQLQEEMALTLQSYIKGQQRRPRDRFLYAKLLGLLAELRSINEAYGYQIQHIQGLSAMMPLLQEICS
How it was run: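 HepG2 cells transiently transfected with GAL4-UAS reporter units; TRANS format reads activity of exogenous chimeric NR-Gal4 protein. After 24 h dosing, reporter mRNA quantified by RT-PCR, 6-FAM labelling and capillary electrophoresis; gain of signal fitted against DMSO.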

[14] = target: Steroid hormone receptor ERR1 (Homo sapiens) (UniProt P11474); assay: ATG_ERRa_TRANS: Attagene TRANS-FACTORIAL HepG2 Assay for human Estrogen-Related Receptor alpha (ERRa) (AID 2282971; active = hit-call score of the fitted dose curve at least 0.9, where 1 is the maximum); settings: HepG2 Attagene TRANS reporter, ERRa transactivation
Steroid hormone receptor ERR1 (Homo sapiens), sequence (P11474 whole entry, looked up, the tested form may be a part): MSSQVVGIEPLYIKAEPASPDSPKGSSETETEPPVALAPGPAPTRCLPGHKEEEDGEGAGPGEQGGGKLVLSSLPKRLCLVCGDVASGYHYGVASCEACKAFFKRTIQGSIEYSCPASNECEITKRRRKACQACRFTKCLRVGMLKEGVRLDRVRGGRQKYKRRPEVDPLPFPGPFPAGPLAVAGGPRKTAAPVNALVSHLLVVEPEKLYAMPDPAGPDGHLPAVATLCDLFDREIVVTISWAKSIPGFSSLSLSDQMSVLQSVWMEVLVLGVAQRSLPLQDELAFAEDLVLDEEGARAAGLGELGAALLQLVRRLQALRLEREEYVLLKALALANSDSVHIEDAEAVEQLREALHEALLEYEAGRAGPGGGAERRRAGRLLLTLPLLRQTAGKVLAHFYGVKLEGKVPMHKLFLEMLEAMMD
How it was run: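 HepG2 cells transiently transfected with GAL4-UAS reporter units and chimeric NR-Gal4 constructs; after 24 hour compound incubation, reporter mRNA quantified by RT-PCR, fluorescent labelling and capillary electrophoresis, gain of signal versus DMSO.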

[15] = target: X-box-binding protein 1 (Homo sapiens) (UniProt P17861); assay: ATG_Xbp1_CIS: Attagene CIS-FACTORIAL HepG2 Assay for human X-box Binding Protein 1 (XBP1) (AID 2282972); settings: HepG2 XBP1 cis-element reporter, Attagene multiplex; actives raise or lower the signal
X-box-binding protein 1 (Homo sapiens), sequence (P17861 whole entry, looked up): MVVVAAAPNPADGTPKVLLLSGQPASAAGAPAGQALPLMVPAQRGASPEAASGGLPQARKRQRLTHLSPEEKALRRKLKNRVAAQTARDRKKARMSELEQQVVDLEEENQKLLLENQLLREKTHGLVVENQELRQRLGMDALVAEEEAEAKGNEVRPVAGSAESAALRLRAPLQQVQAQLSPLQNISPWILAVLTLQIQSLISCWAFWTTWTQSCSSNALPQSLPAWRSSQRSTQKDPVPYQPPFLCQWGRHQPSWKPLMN
How it was run: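 HepG2 cells transiently transfected with cis-regulated multiple reporter transcription units; endogenous transcription factor activity measured 24 hours after chemical dosing. Reporter mRNA quantified by RT-PCR, 6-FAM primer extension, HpaI digestion and capillary electrophoresis; bidirectional fitting versus DMSO.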

[16] = ATG_M_19_TRANS: Attagene TRANS-FACTORIAL HepG2 Assay for M19 Transcription Factor (Internal Marker) (AID 2282974; active = hit-call score of the fitted dose curve at least 0.9, where 1 is the maximum); settings: HepG2 Attagene TRANS-FACTORIAL M19 internal marker reporter
How it was run: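 HepG2 transiently transfected with GAL4-UAS multiplex reporter constructs, exposed 24 h; reporter RNA quantified by RT-PCR, 6-FAM labeling, HpaI digestion and capillary electrophoresis; internal background marker fitted upward versus DMSO.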

[17] = ATG_GAL4_TRANS: Attagene TRANS-FACTORIAL HepG2 Assay for GAL4 (Internal Marker) (AID 2282976; active = hit-call score of the fitted dose curve at least 0.9, where 1 is the maximum); settings: HepG2 Attagene TRANS GAL4 internal marker reporter
How it was run: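 Background-control readout: GAL4-UAS reporter transcript in transiently transfected HepG2 cells after 24 h compound exposure. Measured by RT-PCR, 6-FAM primer extension, HpaI digest and capillary electrophoresis; gain-of-signal fit versus DMSO.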

[18] = ATG_TCF_b_cat_CIS: Attagene CIS-FACTORIAL HepG2 Assay for human T-Cell-Factor with beta-catenin (TCF/b-cat) (AID 2282965); settings: HepG2 TCF/beta-catenin cis-reporter transcription, actives raise or lower the signal
How it was run: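 HepG2 cells transiently transfected with cis-promoter-driven multiplexed reporter units; reporter mRNA measured 24 h after dosing by RT-PCR, FAM labelling, HpaI digestion and capillary electrophoresis. Bidirectional fitting relative to DMSO baseline.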

[19] = target: Estrogen-related receptor gamma (Homo sapiens) (UniProt P62508); assay: ATG_ERRg_TRANS: Attagene TRANS-FACTORIAL HepG2 Assay for human Estrogen-Related Receptor gamma (ERRg) (AID 2282977; active = hit-call score of the fitted dose curve at least 0.9, where 1 is the maximum;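 also: hits increase reporter signal over DMSO so potencies reflect activators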); settings: HepG2 Attagene TRANS reporter, ERRg transactivation
Estrogen-related receptor gamma (Homo sapiens), sequence (P62508 whole entry, looked up, the tested form may be a part): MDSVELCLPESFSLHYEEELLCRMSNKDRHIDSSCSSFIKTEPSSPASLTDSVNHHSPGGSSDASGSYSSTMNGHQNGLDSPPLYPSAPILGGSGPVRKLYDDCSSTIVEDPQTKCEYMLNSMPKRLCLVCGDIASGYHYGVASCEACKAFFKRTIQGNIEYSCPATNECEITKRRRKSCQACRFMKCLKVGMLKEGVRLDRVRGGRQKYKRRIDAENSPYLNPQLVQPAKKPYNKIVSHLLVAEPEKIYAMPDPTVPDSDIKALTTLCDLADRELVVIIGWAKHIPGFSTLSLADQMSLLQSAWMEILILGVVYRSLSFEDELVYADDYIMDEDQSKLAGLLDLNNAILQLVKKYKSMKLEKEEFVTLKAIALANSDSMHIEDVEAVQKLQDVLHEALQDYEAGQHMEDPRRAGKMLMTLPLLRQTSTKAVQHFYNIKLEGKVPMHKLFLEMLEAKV
How it was run: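 Transfect HepG2 with multiple GAL4-UAS reporter transcription units; dose chemicals 24 h; isolate RNA, reverse-transcribe with oligo(dT), PCR-amplify, label with 6-FAM, digest with HpaI; size fragments by capillary electrophoresis. DMSO serves as negative control.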

Measured: AC50

CCCCC(CC)COC(C)=O (stereo not given)
not listed: [18] | [19]
inactive: all other assays above

CCCCCC(C=O)=Cc1ccccc1
active: [2] 24.5 µM | [3] 26.5 µM
not listed: [12] | [13] | [14] | [19]
inactive: all other assays above

O=c1c(O)c(-c2ccc(O)cc2)oc2cc(O)cc(O)c12
active: [2] 39.1 µM
not listed: [12] | [14] | [16] | [17]
inactive: all other assays above

C=Cc1ccc(C(C)(C)C)cc1
active: [2] 27.4 µM
not listed: [12] | [14] | [19]
inactive: all other assays above

COc1ccc(CCC(C)=O)cc1
not listed: [13] | [14] | [19]
inactive: all other assays above

CCCC(O)C(O)CO (stereo not given)
not listed: [13] | [14] | [17] | [19]
inactive: all other assays above

Cc1c(Cl)cccc1[N+](=O)[O-]
not listed: [13] | [14] | [17] | [19]
inactive: all other assays above

CC(C)CC(C)CC(O)CC(C)C (stereo not given)
not listed: [13] | [14] | [19]
inactive: all other assays above

CCCSc1ccc2nc(NC(=O)OC)[nH]c2c1
not listed: [13] | [14] | [17] | [19]
inactive: all other assays above

From PubChem BioAssay (EPA / NIEHS)
